TWEAK-Fn14 inh: inhibitors of TWEAK-Fn14 interaction signaling; TWEAK-stimulated Fn14 reporter cells, luciferase luminescence, 8 h; inhibition, % at 10 µM; 2% of 360,000 active; AID 1159606; in the data active = inhibition above about 50%
HSP90 refold inh: HSP90 refolding inhibition in rabbit reticulocyte lysate | luciferase refolding luminescence, 3 h | inhibition, % at 5.6 µM | 0.91% of 290,000 active | AID 1789;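 active = inhibition above the screen-wide mean plus 3 SD, computed separately per campaign, cut at about 16% in these data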;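 also: inhibitors lower the luminescence because luciferase stays unfolded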
LGR2 inh: blocks bursicon-induced cAMP signaling via Drosophila LGR2; HEK293 LGR2, CRE-luciferase, bursicon-stimulated, 4 h; inhibition, % at 9.99 µM; 0.35% of 380,000 active; AID 720647;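 active = drop in luminescence signal, shown as inhibition above about 50% in the replicate tests, limit read from the data, passing the limit was not always enough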;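 also: agonist challenge used bursicon conditioned medium at about half maximal strength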
TROY signal inh: blocks TROY-dependent signaling in reporter cells; 0.98% of 360,000 active; Q293 LMP1-TROYcd NF-kB luciferase reporter, 4 h; inhibition, % at 10 µM;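 active = compounds whose plate-normalised and pattern-corrected inhibition of the luciferase reporter signal at the single screening dose is 50% or more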
Of the large screens only hits and unclear results are named; the others gave an inactive call; ! = repeats disagree. The list is not random: actives were taken first. Their share in the collection is about 2.2%.

COc1ccc(CCN)cc1O	none (no result: HSP90 refold inh)
CCOC(=O)[C@]12Cc3cc(C)ccc3[C@H]1N(CCC(=O)OC)C(=O)c1cc(OC)ccc12	none (no result: HSP90 refold inh)
COC(=O)C[C@@H]1CC[C@H]2NC[C@@H](O)COC[C@@H]2O1	none (no result: TWEAK-Fn14 inh, HSP90 refold inh, TROY signal inh)
OCC[N+]12CCC(CC1)C(C(O)(c1ccccc1)c1ccccc1)C2 (stereo unspecified)	TROY signal inh 54
CCOC(=O)[C@]12Cc3ccccc3[C@H]1N(C)C(=O)c1cc(OC)ccc12	none (no result: HSP90 refold inh)
Nc1cc(Cl)c2nonc2c1[N+](=O)[O-]	TWEAK-Fn14 inh 58, TROY signal inh 70
Oc1c(Cl)c(Cl)c(Cl)c(Cl)c1Cl	TROY signal inh 64 (no result: HSP90 refold inh, LGR2 inh)
CCCCn1nnnc1C(CCc1ccccc1)N1CCC(n2c(=O)[nH]c3ccccc32)CC1 (stereo unspecified)	LGR2 inh 106 (no result: HSP90 refold inh)
C[C@@H]1O[C@@H](O[C@H]2C[C@@H](O)[C@]3(CO)[C@H]4[C@H](O)C[C@]5(C)[C@@H](C6COC(=O)C6)CC[C@]5(O)[C@@H]4CC[C@]3(O)C2)[C@H](O)[C@H](O)[C@H]1O (stereo partly specified)	TWEAK-Fn14 inh 71.1, LGR2 inh 81.2
Cc1nccc2c1[nH]c1ccc(Br)cc12	none (no result: HSP90 refold inh)
COc1cc(/C=C(/C)[N+](=O)[O-])ccc1OCc1ccccc1Cl	TWEAK-Fn14 inh 73, TROY signal inh 56 (no result: LGR2 inh)
COC(=O)[C@H]1[C@H](CO)[C@H]2Cn3c(ccc(C4=CCCCC4)c3=O)[C@@H]1N2Cc1cccnc1	none (no result: TWEAK-Fn14 inh, HSP90 refold inh, TROY signal inh)
COC(=O)C1=C(c2ccccc2OCc2ccccc2)C[C@@H]2CC[C@H]1N2C	none (no result: HSP90 refold inh)
CN(C)c1ccc(/C=C/c2cc[n+](C)c3ccccc23)cc1	TWEAK-Fn14 inh 53!
CC=Cc1ccc2n(c1=O)C[C@@H]1[C@@H](CO)[C@H](C(=O)OC)[C@H]2N1C(=O)CC (mixture of isomers)	none (no result: TWEAK-Fn14 inh, HSP90 refold inh, TROY signal inh)
COc1cc(OC)c(OC)cc1/C=C1\C(=O)NC(=O)N(Cc2ccccc2)C1=O	TROY signal inh 55
O=[N+]([O-])/C=C/c1c(Cl)cccc1Cl	TWEAK-Fn14 inh 51.7 (no result: HSP90 refold inh)
CCCCCN1C(=O)c2ccccc2[C@@]2(C(=O)OCC)Cc3cc(OC)ccc3[C@@H]12	LGR2 inh 64 (no result: HSP90 refold inh)
Cc1cc(C)cc(N2C(=O)NC(=O)/C(=C\c3cccn3-c3ccc(Cl)cc3)C2=O)c1	TWEAK-Fn14 inh 103, TROY signal inh 53 (no result: LGR2 inh)
CCCCn1c(N)c(C(=O)NCc2cccs2)c2nc3ccccc3nc21	TROY signal inh 67.5 (no result: LGR2 inh)
CCCNC(=O)[C@H]1[C@H](CO)[C@H]2Cn3c(cccc3=O)[C@H]2N1C	none (no result: TWEAK-Fn14 inh, HSP90 refold inh, TROY signal inh)
CC(=O)c1c(C)n(C2CCCCC2)c2ccc(O)cc12	TWEAK-Fn14 inh 86, TROY signal inh 53
CC(C)CC#Cc1ccc([C@@H]2[C@H](CO)N3CCCCN(C(=O)Cc4ccccn4)C[C@@H]23)cc1	none (no result: TWEAK-Fn14 inh, HSP90 refold inh, TROY signal inh)
O=C(C1CCCN(c2nnc(-n3cccc3)s2)C1)N1CCC2(CC1)OCCO2 (stereo unspecified)	TWEAK-Fn14 inh 74.4 (no result: LGR2 inh, TROY signal inh)
O=Cc1cn(Cc2cccc([N+](=O)[O-])c2)c2ccccc12	LGR2 inh 87, TROY signal inh 68
CC(O)C1C=CC=CC(=O)OC2CC3OC4C5OC5(C)CCC4(COC(=O)C4OC4(C)C(O)CO1)C2(C)C31CO1 (stereo unspecified)	TWEAK-Fn14 inh 99, LGR2 inh 101, TROY signal inh 85 (no result: HSP90 refold inh)
N#Cc1cccc(-c2ccc([C@@H]3[C@@H](CO)N4CCCCN(C(=O)Cc5cccnc5)C[C@H]34)cc2)c1	none (no result: TWEAK-Fn14 inh, HSP90 refold inh, TROY signal inh)
CN(Cc1cccc(-c2cccnc2)c1)C(=O)Oc1ccc([N+](=O)[O-])cc1	TWEAK-Fn14 inh 83, TROY signal inh 56 (no result: HSP90 refold inh)
COCC(=O)N1[C@@H]2c3ccc(C4=CCCC4)c(=O)n3C[C@H]1[C@H](CO)[C@H]2C(=O)OC	none (no result: TWEAK-Fn14 inh, HSP90 refold inh, TROY signal inh)
O=C(Cc1ccccn1)N1CC2(C1)[C@@H](c1ccccc1)[C@@H](CO)N2Cc1ccccn1	none (no result: TWEAK-Fn14 inh, HSP90 refold inh, TROY signal inh)
COc1ccc(C#Cc2ccc([C@@H]3[C@@H](CO)N4CCCCN(C(=O)Cc5ccncc5)C[C@@H]34)cc2)cc1	none (no result: TWEAK-Fn14 inh, HSP90 refold inh, TROY signal inh)
COC(=O)[C@H]1[C@H](CO)[C@H]2Cn3c(ccc(/C=C/c4ccccc4)c3=O)[C@@H]1N2C(=O)C1CCC1	none (no result: TWEAK-Fn14 inh, HSP90 refold inh, TROY signal inh)
CCOC(=O)c1c(N)n(Cc2ccco2)c2nc3ccccc3nc12	none (no result: LGR2 inh)
CC1=CC2OC3CC4OC(=O)C=CC=CC(C(C)O)OCC(O)C(C)CC(=O)OCC2(CC1O)C4(C)C31CO1 (stereo unspecified)	TWEAK-Fn14 inh 99.3, LGR2 inh 107.0, TROY signal inh 84.2 (no result: HSP90 refold inh)
CC[C@@H](O)C[C@H]1CCC[C@@]2(C[C@@H]3OC(=O)/C=C/[C@@](C)(O)[C@@H](O)[C@H](C)[C@@H](O)[C@H](OC4CCC(N(C)C)C(C)O4)[C@@H](O)[C@](C)(O)CCCCC/C=C/[C@@H]4CC(C)(C)O[C@@]4(O)C[C@H](O2)[C@H]3C)O1 (stereo partly specified)	TWEAK-Fn14 inh 60.5 (no result: HSP90 refold inh, LGR2 inh)
CCCN1[C@@H]2Cn3c(ccc(-c4ccccc4)c3=O)[C@H]1[C@@H](C(=O)OC)[C@@H]2CO	none (no result: TWEAK-Fn14 inh, HSP90 refold inh, TROY signal inh)
O=C(O)[C@@H]1[C@@H](CO)[C@@H]2Cn3c(ccc(-c4cccnc4)c3=O)[C@H]1N2S(=O)(=O)c1ccccc1F	none (no result: TWEAK-Fn14 inh, HSP90 refold inh, TROY signal inh)
O=C(Cc1cccnc1)N1CCCCN2[C@H](C1)[C@@H](c1ccc(/C=C/c3ccccc3)cc1)[C@@H]2CO	none (no result: TWEAK-Fn14 inh, HSP90 refold inh, TROY signal inh)
CC12CC[C@H]3[C@@H](CCC4(O)C[C@H](O)CCC34/C=N/NC(=O)c3ccccc3F)C1(O)CCC2C1=CC(=O)OC1 (stereo partly specified)	TWEAK-Fn14 inh 95
CC(=O)OC(C)(C)/C=C/C(=O)[C@](C)(O)[C@H]1[C@H](O)C[C@@]2(C)[C@@H]3CC=C4[C@H](C[C@H](O)C(=O)C4(C)C)[C@]3(C)C(=O)C[C@]12C	TWEAK-Fn14 inh 65, TROY signal inh 62 (no result: LGR2 inh)
O=c1[nH]c(=O)n(-c2ccccc2)c(O)c1/C=C1/C(c2ccccc2)=Nc2ccccc21	none
CCN1C(=O)/C(=C/c2ccc(N(CC)CC)cc2OC)C(=O)NC1=S	TWEAK-Fn14 inh 67
CC12CN3CN(C1)CC(c1ccccc1)(C3)C2=O	TWEAK-Fn14 inh 88 (no result: LGR2 inh, TROY signal inh)
COC(=O)[C@H]1[C@H](CO)[C@H]2Cn3c(cccc3=O)[C@@H]1N2Cc1nccs1	none (no result: TWEAK-Fn14 inh, HSP90 refold inh, TROY signal inh)
CC=Cc1ccc2n(c1=O)C[C@H]1[C@H](CO)[C@@H](C(=O)OC)[C@@H]2N1C(=O)CC (mixture of isomers)	none (no result: TWEAK-Fn14 inh, HSP90 refold inh, TROY signal inh)
C#CCCC[C@@H]1OC(=O)CNC(=O)C([C@@H](C)CC)NC(=O)[C@@H]2CCCN2C(=O)C([C@@H](C)CC)OC(=O)[C@H](Cc2ccccc2)N(C)C(=O)[C@H](C(C)C)NC(=O)C1(C)C (stereo partly specified)	none (no result: HSP90 refold inh)
COC(=O)C1=Nc2ccccc2/C1=C\c1c(O)n(-c2ccc(Br)cc2)c(=O)[nH]c1=O	TWEAK-Fn14 inh 59 (no result: LGR2 inh)
Oc1cc(Cl)ccc1Oc1ccc(Cl)cc1Cl	TROY signal inh 51 (no result: HSP90 refold inh, LGR2 inh)
O=C(O)[C@H]1[C@H](CO)[C@H]2Cn3c(ccc(-c4cncnc4)c3=O)[C@@H]1N2C(=O)NC1CCCC1	none (no result: TWEAK-Fn14 inh, HSP90 refold inh, TROY signal inh)
